# The whole screen tested about 48,000 compounds, of which about 13,000 (27%) showed an effect of 50% or more. The list shows a part of the results.
# Test system: Wolbachia pipientis
# Assay: Anti-Wolbachia Cell-Based Screen
# Format: functional
# Parameters: scale not given: in the data most compounds retested in dose-response had high values
# Settings: 5 µM
row,SMILES,Percent Effect [%]
1,CN1CCN(CC2CC2)C(=O)C12CCN(C(=O)c1ccnnc1)CC2.O=C(O)C(F)(F)F,-9.864
2,CN(Cc1ccco1)[C@@H]1CN(Cc2cnn(C)c2)[C@@H]2CCCO[C@H]12.O=C(O)C(F)(F)F.O=C(O)C(F)(F)F,12.06
3,CC(C)N1CCOC(CC(=O)N2CCCN(Cc3cccs3)CC2)C1 (stereo not given),115.9
4,O=C(COc1ccc2cccnc2c1)N1CCN[C@H]2CS(=O)(=O)C[C@H]21,2.711
5,COc1ccc(C)cc1CC(=O)N1CC[C@@]2(CCCO2)[C@@H](O)C1,110.1
6,COCCc1noc(-c2ccc(=O)[nH]c2)n1,-16.05
7,C=Cc1ccc(CSc2nc3c(c(=O)[nH]2)CN(CCC)CC3)cc1,-6.559
8,Cc1nc(-c2ccco2)ccc1C(=O)N1CCc2nnc(N)cc2C1,-5.155
9,O=C1COc2cc(C(=O)N3CCCC(n4ccnc4)C3)ccc2N1 (stereo not given),-12.82
10,CCN(CCN1CCOCC1)C(=O)c1cccnc1,-15.37
11,CCCNC(=O)N1CCCC2(CCC(=O)N(CCc3c[nH]cn3)C2)C1 (stereo not given),12.8
12,O=C(O)Cc1cccc(-n2ccnc2-c2ccc(Cl)s2)c1,1.594
13,CCC1CN(C(=O)c2cccnc2O)CCC(=O)N1Cc1ccccc1 (stereo not given),-1.189
14,CN1CCCC2(CCN(C(=O)CCn3cncn3)C2)C1=O (stereo not given),-41.8
15,Cc1cc(C)n(CC2CCCCN2CCC(=O)Nc2cc(C)on2)n1 (stereo not given),105.6
16,O=C(c1cnccn1)N1CCc2ncnc(C3CCOC3)c2CC1 (stereo not given),-0.4646
17,Cc1c(C(C)NC(=O)Nc2ccc(F)cc2F)cnn1C (stereo not given),-7.694
18,COC[C@@]12CCO[C@@H]1CCN(Cc1ccccc1OC)C2.O=C(O)C(F)(F)F,-18.26
19,COc1cc(F)ccc1C(C(=O)O)N(C)Cc1ccon1 (stereo not given),19.52
20,CS(=O)(=O)CCNCc1ccc(OCc2ccccn2)cc1,-3.882
21,CC(C)NC(=O)N1CCC(n2ccc(C(F)(F)F)n2)CC1,-15.91
22,N#Cc1ccc(C(=O)N2C[C@@H](CN3CCCC3)C[C@H](CO)C2)cc1,5.863
23,O=C1CN(Cc2cc(O)c3cccc(F)c3n2)CCN1C1CCCC1,-1.558
24,COCC(=O)NC(Cc1cc(N(C)C)nc(C2CC2)n1)c1ccccc1 (stereo not given),113.9
25,NC(=O)N1CC[C@H](O)[C@@H]1Cc1ccccc1,106.8
26,Cc1nc2oc(C(=O)N3CCCC3)c(N)c2c2c1CCCC2,89.55
27,Cn1cc(C(=O)Nc2ccc3c(c2)CN(C(=O)C2CC2)CC3)nn1,116.9
28,c1ccc(CNc2ncc(CN3CCCN4CCC[C@H]4C3)cn2)cc1,-5.428
29,O=S(=O)(NCCNc1ccc(-n2cccc2)nn1)c1cccs1,19
30,Cc1ccc(NC(=O)C2CCc3ccccc3N2)cc1 (stereo not given),-1.128

# Source: ChEMBL document CHEMBL3988442, “University of Dundee, Small-Polar-MMV Screening Library” (2021)
